Source: PubChem BioAssay
CYP2C9 activ: CYP2C9 (human) activation; P11712; recombinant CYP2C9, luciferin-H conversion, luminescence; hits give high values; factor 1 = untreated enzyme, 0 = blocked; activation factor at 5 µM; 1.4% of 96,000 active;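 active means activation factor of 2 or more for CYP2C9 at a 5 µM dose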;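 further: 0 = sulfaphenazole-blocked wells and 1 = vehicle-only wells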
Target sequence (P11712 whole entry, looked up): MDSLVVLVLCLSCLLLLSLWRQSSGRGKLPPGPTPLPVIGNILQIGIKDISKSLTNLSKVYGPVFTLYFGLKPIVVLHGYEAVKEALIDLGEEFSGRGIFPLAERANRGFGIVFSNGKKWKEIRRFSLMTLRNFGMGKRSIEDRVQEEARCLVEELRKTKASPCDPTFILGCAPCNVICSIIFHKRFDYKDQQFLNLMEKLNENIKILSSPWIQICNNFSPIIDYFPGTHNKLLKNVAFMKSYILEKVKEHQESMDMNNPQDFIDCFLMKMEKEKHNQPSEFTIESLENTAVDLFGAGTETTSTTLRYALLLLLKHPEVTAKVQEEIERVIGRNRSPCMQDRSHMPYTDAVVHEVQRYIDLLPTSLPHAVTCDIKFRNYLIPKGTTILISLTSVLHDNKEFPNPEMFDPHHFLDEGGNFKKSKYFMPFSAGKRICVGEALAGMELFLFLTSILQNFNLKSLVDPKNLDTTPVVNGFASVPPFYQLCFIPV
CYP2C19 inhib: human CYP2C19 inhibition; P33261; CYP2C19 Supersomes, luciferin-H EGE luminescence, 30 min; inhibition, % at 5 µM; 21% of 96,000 active; AID 778;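 active means CYP2C19 inhibition above a set limit at 5 µM in the primary screen, cut at about 50% in these data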;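 further: plate controls were negative control wells for no effect and 2.5 mM tranylcypromine positive control for full effect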
Cav3 T inh: blocks human Cav3.2 T-type calcium channel; 4% of 100,000 active; O95180; AID 449739; Cav3.2-expressing cells, Fluo-4 calcium fluorescence FDSS; hits give low values; B-score at 10 µM;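 active means single-dose well whose peak fluorescence ratio is a statistical outlier from its plate by either plate-standardised score or position-corrected B-score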
CYP2C19 activ: cytochrome P450 2C19 (human) activation; P33261; recombinant CYP2C19, luciferin-H EGE luminescence; hits give high values; 0 = fully inhibited enzyme, 1 = untreated enzyme; activation factor at 5 µM; 96,000 tested, under 10 active; AID 1025;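 active means activation factor of at least 2 at 5 µM in the primary screen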;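 further: 0 = wells with 2.5 mM tranylcypromine and 1 = vehicle-only wells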
Pyk2 oligo antag: blocks oligomerization of human Pyk2 in cells; 0.83% of 99,000 active; Q14289; z-score (the deposit names both 25 µM and 10 µM); AID 1347419; Q293 cells, Pyk2 FERM NanoBiT luminescence; hits give low values;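 active means Z-score of -3 or lower, scaled per plate to the spread of control and sample wells; inactive means z-score above -3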;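 further: negative z-score means lost luminescence so less FERM oligomerization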
CYP2C9 inh: inhibitors of human CYP2C9 | AID 777 | 20% of 96,000 active | CYP2C9 Supersomes, luciferin-H conversion, luminescence | inhibition, % at 5 µM;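 active means blocking of liver enzyme CYP2C9 beyond about 50% at 5 µM, limit read from the data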
* = called active by the depositor; · = no result given. An excerpt weighted towards active compounds, which were near 27% of everything screened.

SMILES	CYP2C9 activ	CYP2C19 inhib	Cav3 T inh	CYP2C19 activ	Pyk2 oligo antag	CYP2C9 inh
Cc1cccc(Oc2coc3cc(OC(=O)c4cc5ccccc5oc4=O)ccc3c2=O)c1	2.1*	-10.9	-0.435	1.1	-0.35	-114.0
O=C(CSCc1c(Cl)cccc1Cl)Nc1nccs1	0.2	21.5	-1.19	0.8	-0.67	75.3*
COc1ccc(-n2c(C)cc(C=O)c2C)cc1Cl	0.8	59.1*	-0.358	0.4	-0.19	16.0
COc1cc(C(=O)NCCN2CCCC2)cc(OC)c1OC	·	·	0.194	·	-0.62	·
Cc1ccccc1Nc1nc(N)nc(COC(=O)C(NC(=O)c2ccco2)C(C)C)n1 (stereo not drawn)	0.4	30.9	0.292	0.7	-0.7	58.9*
O=C(NC(=S)Nc1nc2c(s1)CSc1ccccc1-2)c1ccccc1	0.7	12.2	0.309	0.9	0.86	29.1
COc1ccccc1NC(=O)CN(Cc1ccccc1)S(C)(=O)=O	·	·	-0.136	·	0.58	·
C/C(N)=C(/C#N)C(=O)CSc1nnc(COc2cc(C)ccc2C)o1	0.9	0.2	-1.29	1	0.65	9.2
O=C(CC1CCCCC1)N1CCN(c2ccccn2)CC1	0.4	53.7*	0.315	0.5	0.35	61.5*
COc1ccc2oc(C)c(C(N)=O)c2c1	1.1	8.1	0.0692	0.9	-0.33	-7.0
COCCNC(=O)C1(C)Oc2ccccc2NC1=O (stereo not drawn)	0.9	9.5	-0.583	0.9	-0.52	11.2
CO/N=C(/CNC(=O)c1ccccc1Cl)c1ccc(Cl)cc1	0.5	90.9*	·	0.1	0.92	47.4
O=C(c1ccc(F)cc1)C1CCN(C(=S)Nc2ccccc2)CC1	0.6	49.5	·	0.5	-0.02	42.2
CC(Sc1nnc(Cc2cccs2)n1C1CCCCC1)C(=O)NCc1ccco1 (stereo not drawn)	0.3	43.3	-0.8	0.6	-0.53	75.0*
COC(=O)c1ccc(C(=O)OC)c(NC(=O)CSc2cccc[n+]2[O-])c1	1	-15.0	0.161	1.1	0.3	-2.8
CCOC(=O)c1cc2sccc2n1CC(=O)Nc1ccc(OC)c(OC)c1	0.5	87.4*	-0.417	0.1	-2.58	45.8
CCOC(=O)N1CCN(C(=O)c2nn(-c3cc(OC)cc(OC)c3)c(=O)c3ccccc23)CC1	0.2	63.2*	·	0.4	·	80.5*
COc1ccc2c(c1)C(C)CC(C)(C)N2C(=O)CSc1ncn[nH]1 (stereo not drawn)	0.4	88.2*	-1.03	0.1	0.39	63.9*
O=C1C2C3C=CC(O3)C2C(=O)N1CC(O)c1ccccc1 (stereo not drawn)	1.1	7.6	0.643	0.9	-0.18	-7.2
N#Cc1nc(COc2ccc(-c3ccccc3)cc2)oc1NCCCN1CCOCC1	0.5	23.4	-1.88	0.8	-0.54	49.4
O=C(COC(=O)CCC(=O)Nc1nccs1)NCc1ccco1	1	2.2	-0.0891	1	0.2	-1.0
NC(=O)CN1CCN(C(=O)NC2CCCCC2)CC1	1.2	-15.2	-1.91	1.2	·	-17.4
O=C(c1ccccc1F)N1CCN(c2ncccn2)CC1	0.7	36.1	0.84	0.6	-0.51	30.7
CC(=O)NC(Cc1c[nH]c2ccccc12)C(=O)OCC(=O)Nc1ccc2c(c1)OCO2 (stereo not drawn)	0.3	39.2	-0.666	0.6	-0.55	73.9*
CCSCCOC(=O)C1=C(C)NC2=C(C(=O)CCC2)C1c1coc2ccccc2c1=O (stereo not drawn)	0.5	16.6	-2.8	0.8	0.07	52.0*
SMILES	CYP2C9 activ	CYP2C19 inhib	Cav3 T inh	CYP2C19 activ	Pyk2 oligo antag	CYP2C9 inh
CCCCN(CC)C(=O)Cc1cn(C)c2ccccc12	3.4*	95.3*	-0.0834	0	-0.88	-238.5
O=C(CCNc1ccc(F)cc1)c1cccc([N+](=O)[O-])c1	1	55.8*	-0.578	0.4	-0.13	3.7
O=C(NC1CC2CCC1C2)C1COc2ccccc2O1 (stereo not drawn)	1	52.3*	-0.22	0.5	0.21	1.1
CC(C)Sc1nc2ccccc2n1CC(N)=O	1.1	-2.9	0.455	1	1.07	-12.3
Cc1cccc(OCCCSc2nc3ccc(C)cc3[nH]2)c1	0.2	86.2*	-4.6*	0.1	3.66	77.7*
CN(C)CCNc1oc(COc2ccc(Cl)cc2Cl)nc1C#N	0.9	7.6	0.35	0.9	1.32	9.2
CCOc1cccc(NC(=O)CSc2nc(C)c3c(c2C#N)CCCC3)c1	0.8	14.4	-0.0363	0.9	2.34	16.0
CCN(C(=O)c1ccc2c(Cl)c3c(nc2c1)CCC3)c1cccc(C)c1	·	·	-5.58*	·	·	·
COc1cc(CNC2CCC(C)C2)cc(OC)c1 (stereo not drawn)	1.1	61.8*	-0.797	0.4	0.93	-13.1
COc1ccc(CCNC(=O)Cn2c(-c3nonc3N)nc3ccccc32)cc1OC	0.5	89.1*	-0.78	0.1	-1.18	47.9
CCC(c1nnnn1CCc1ccccc1)N1CCN(C(=O)c2ccco2)CC1 (stereo not drawn)	0.9	6.1	0.375	0.9	0.3	12.0
Cc1c(C(=O)NN2CCCCC2)nn(-c2ccc(Cl)cc2Cl)c1-c1ccc(I)cc1	·	·	-4.91*	·	·	·
CC1(C)CNC(=O)c2sc(N3CCOCC3)nc2C1	1.2	-15.7	0.0128	1.2	1.66	-21.8
CCC(C)c1nc2ccsc2c(N2CCOC2=O)c1-c1ccccc1 (stereo not drawn)	·	·	-1.48	·	·	·
Cc1ccc2nc(NC(=O)CSc3ncnc4c3oc3ccccc34)sc2c1	0.7	21.8	·	0.8	·	27.1
O=C(NCc1cccnc1)C1COc2ccccc2O1 (stereo not drawn)	1	32.1	0.722	0.7	-0.13	3.0
Cc1nn(Cc2ccccc2)c(C)c1C(=O)OCC(=O)c1cc(C)n(C2CC2)c1C	1.4	26.1	-4.75*	0.7	0.56	-41.0
COCCCN(C(C)=O)c1nc(-c2ccc(OC)cc2)cs1	0.7	33.2	·	0.7	-0.77	34.4
COc1ccc(/C=C/C(=O)NNc2c(F)c(F)cc(F)c2F)cc1OC	0.7	15.8	-0.25	0.8	0.22	31.0
COCCN(CCOC)C(=O)CCn1c(=O)oc2ccccc21	·	·	-0.683	·	-0.31	·
CCN(CCCNC(=O)COc1cc(=O)n(CC)c2ccccc12)Cc1ccccc1	1	5.7	0.105	0.9	0.97	2.0
Cc1ccc(C(C(=O)NCCc2ccccc2)N(C(=O)c2csnn2)C2CC2)o1 (stereo not drawn)	0.8	40.4	1.62	0.6	0.59	22.8
COc1ccc(S(=O)(=O)N2CCN(CC(=O)Nc3cc(C(F)(F)F)ccc3Cl)CC2)cc1	·	·	1.28	·	0.74	·
COC(=O)C1=C(C)N=C2SC(C#N)=C(N)N2C1c1cc(OC)c(OC)c(OC)c1 (stereo not drawn)	0.1	86.8*	-0.476	0.1	-0.69	93.2*
